Bioassay records deposited in PubChem BioAssay by several laboratories.
ZTA counter: ZTA (EBV) inhibition in EBNA-1 counter-screen. ZTA-DNA binding, fluorescence polarization. inhibition, % at 11 µM. hit rate 0.15% among 320,000; in the data active means inhibition above about 33%
Target sequence (P03206 whole entry, looked up): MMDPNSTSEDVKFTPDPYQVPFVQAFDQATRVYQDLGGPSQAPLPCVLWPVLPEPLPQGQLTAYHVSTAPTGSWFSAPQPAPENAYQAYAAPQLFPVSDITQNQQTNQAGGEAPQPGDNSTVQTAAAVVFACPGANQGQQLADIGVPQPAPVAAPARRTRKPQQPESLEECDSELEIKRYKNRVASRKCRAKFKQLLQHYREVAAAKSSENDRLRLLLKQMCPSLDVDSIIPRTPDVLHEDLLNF
aDG glyco up: increases alpha dystroglycan glycosylation; Pro5-aDG cells, alpha-DG glycosylation AlphaScreen (IIH6); 0% Pro5, 100% B10-LARGE cell signal; activation, % at 10 µM; hit rate 0.22% among 360,000; AID 624168;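 active means activation of at least 8% versus controls, or a plate z-score of at least 8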;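 further: Pro5 are CHO cells carrying HIG-tagged alpha-DG that lacks glycosylation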
p47phox inh: p47phox (human) inhibition | P14598 | p47phox/p22phox peptide binding, fluorescence polarization, 2 h | inhibition, % at 24.7 µM | hit rate 0.53% among 220,000 | AID 1274;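 active means inhibition above about 30%, limit read from the data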;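 further: 0% = p47phox with labelled peptide and 100% = labelled peptide alone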
EBNA-1 inh: blocks EBNA-1 binding to DNA. inhibition, % at 14.8 µM. hit rate 0.34% among 300,000. EBNA-1 DNA binding, fluorescence polarization; in the data active means inhibition above about 28%
NR1D1 modulator: modulators of human Rev-erb alpha DNA binding | P20393 | Rev-erbα–FITC-DNA binding, fluorescence polarization, 90 min | activity, % at 10 µM | hit rate 0.79% among 370,000;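 active means activity above about 14%, limit read from the data; passing the limit was not always enough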;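 further: 0% = DMSO wells with 35 nM protein and 100% = DMSO wells with 750 nM protein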
PG9 binder: binds the HIV-1 gp120 antibody PG9. TR-FRET gp120-PG9 antibody binding. inhibition, % at 6.7 µM. hit rate 0.43% among 360,000. AID 624416; in the data active means inhibition above about 8.5%
EBNA-1 confirm: EBNA-1 (EBV) inhibition, confirmation; shares compounds with EBNA-1 inh; Recombinant EBNA-1 DBD, Cy5-DNA fluorescence polarization; inhibition, % at 14.8 µM; hit rate 35% among 830; AID 2292;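 active means mean inhibition across replicates above a set limit taken from the earlier primary screen, cut at about 28% in these data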;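 further: plate controls were EBNA-1 protein with DMSO for no effect and wells lacking EBNA-1 for full effect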
ZTA counter trip: blocks Epstein-Barr virus ZTA in triplicate, EBNA-1 counter-screen; shares compounds with EBNA-1 inh; Zta-ZRE DNA binding, Cy5 fluorescence polarization; inhibition, % at 11.1 µM; 830 tested, under 10 active; AID 2328;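 active means mean inhibition over triplicates above a set limit taken from the primary EBNA-1 screen, cut at about 37% in these data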;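 further: purified full length Zta protein with Cy5 labeled ZRE DNA probe; 0% = Zta with DMSO and 100% = wells lacking Zta protein; inhibitors lower polarization by freeing the labeled DNA probe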
* = called active by the depositor; / = not tested or not shown. Sampled rows, rich in hits. Any-hit rate of the full collection: about 1.9%.

SMILES | ZTA counter | aDG glyco up | p47phox inh | EBNA-1 inh | NR1D1 modulator | PG9 binder | EBNA-1 confirm | ZTA counter trip
O=C(CCSc1nc2ccccc2s1)N/N=C/c1c(O)ccc2ccccc12 | 21 | 0 | 8 | 48* | 0 | 0 | 6 | 8
NC(=S)NN=C(c1ccc(F)cc1)C1CC1 | / | 2 | / | / | -1 | 1 | / | /
O=C(Nc1ccc(N2CCN(c3ccc(C(F)(F)F)cn3)CC2)nc1)c1cccs1 | 2 | 0 | -16 | 39* | 2 | 0 | 14 | -3
Cc1ccc(S(=O)(=O)/N=C2\C(=O)c3ccccc3C([O-])=C2n2cc[n+](CCC(C)C)c2)cc1 | 10 | 4 | -16 | 5 | / | / | / | /
COc1c(C(=O)Nc2ccc(Br)cn2)ccc2ccccc12 | 0 | 0 | / | 10 | 1 | 1 | / | /
O=c1cc(-c2ccc(O)c(-c3c(O)cc(O)c4c(=O)cc(-c5ccc(O)cc5)oc34)c2)oc2cc(O)cc(O)c12 | 2 | 0 | -76 | 34* | 7 | 0 | 29* | 20
O=C1c2ccccc2C(=O)c2c1cccc2N(CCO)CCO | -18 | 0 | / | -3 | -1 | -36 | / | /
COc1ccc(OC)c(C2C(C(=O)c3cc4ccccc4o3)=C(O)C(=O)N2c2cc(C)on2)c1 (stereo not given) | -18 | 0 | -22 | -5 | -5 | 6 | / | /
COc1ccc(Cc2nnc(NC(=O)Nc3ccccc3)s2)cc1OC | -3 | 0 | / | 60* | -3 | 2 | 26 | 3
Cc1ccc(NC(=O)Cn2c(O)c(N=NC(=O)c3cc([N+](=O)[O-])ccc3O)c3ccccc32)cc1 | 5 | / | -19 | 0 | / | / | / | /
Cc1sc(NC(=O)Cc2ccc3c(c2)OCO3)nc1-c1ccc2c(c1)CCN2C(=O)c1ccc(F)cc1 | 25 | 0 | -26 | 13 | 3 | -2 | / | /
COC(=O)[C@H]1C[C@@]2(c3ccccc3)c3ccccc3N[C@H]2N1 | / | / | / | / | 0 | / | / | /
CCN1CCCCC(NC(=O)c2ccc(C)cc2)C1=O (stereo not given) | / | / | / | / | -4 | / | / | /
COc1cccc(N2CCN(S(=O)(=O)c3cc4c(cc3Cl)NC(=O)CO4)CC2)c1 | 12 | 0 | / | 32* | -1 | -1 | 21 | 3
O=C(COC(=O)/C=C/c1ccccc1)Nc1cc(C(F)(F)F)ccc1N1CCOCC1 | -11 | 0 | 2 | 55* | -5 | -2 | 75* | -8
Cc1ccc(S(=O)(=O)N2CCC(C(=O)OCC(=O)N3CCc4ccccc43)CC2)cc1 | -7 | 0 | -13 | 33* | 1 | -2 | 7 | 2
O=C(N/N=C/c1ccc(F)cc1)c1cc(-c2ccc3c(c2)OCO3)n[nH]1 | -2 | 0 | -15 | 32* | -18 | 0 | 16 | 4
CC(=O)OC12CCCN(C1)/C(=C/c1cccc(N(C)C)c1)C2 (stereo not given) | / | / | / | / | 2 | / | / | /
CC(=O)Nc1ccc(NC(=O)c2ccc(NS(=O)(=O)c3cccc4cccnc34)cc2)cc1 | 5 | 0 | / | 39* | 7 | -1 | 18 | 6
COCCN(Cc1cc2cc(C)cc(C)c2nc1Cl)C(=O)Nc1ccccc1 | -12 | 0 | -12 | 56* | 0 | 3 | -9 | 3
CC(C)Oc1cccc(-c2n[nH]c(=S)n2N=Cc2cccc([N+](=O)[O-])c2)c1 | / | / | / | / | 2 | / | / | /
O=C(NCCCN1CCN(c2ccc(F)cc2)CC1)Nc1ccccc1 | / | / | / | / | 1 | / | / | /
CCN(CC(=O)Nc1ccccc1OC)C(=O)c1cc(-c2ccccc2)nn1-c1ccccc1 | 2 | 0 | / | 45* | -5 | 0 | -6 | -11
CCOc1ccc(-c2nc(CSCC(=O)NC3CCC3)c(C)o2)cc1 | / | / | / | / | -2 | / | / | /
COC(=O)C1=C(C(=O)OC)[C@@]2([C@@H](Cc3ccc(C)cc3)Nc3ccccc3)C=C[C@@H]1O2 | / | / | / | / | -4 | / | / | /
CN=C1SC(CC(=O)Nc2c(C)cccc2C)C(=O)N1/N=C/c1cccs1 (stereo not given) | 4 | 0 | -4 | 36* | -1 | -3 | 5 | -5
